PolyA inhibitor: blocks polyadenylation in yeast reporter cells; S. cerevisiae SKY197-pL101 polyadenylation reporter, beta-gal luminescence; efflux-impaired pdr1/pdr3 knockout yeast; score 100 = 6 SD above DMSO; 0.02% of 300,000 active; activity score, % at 12 µM;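 active means lowest replicate activity score at least 50, where 100 means six control SD above control mean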;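 further: yeast exposed to compound for 9 h at 30 °C; higher score means more reporter readthrough which indicates perturbed polyadenylation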
NALP1 inh: inhibitors of NALP1 inflammasome in yeast; S. cerevisiae NALP1/ASC/caspase-1 growth, X-gal OD620, 72 h; inhibition, % at 10 µM; 0.61% of 280,000 active; AID 2071; in the data active means inhibition mostly above about 24%, no sharp cut-off; inactive means mostly below about 32%
OPRM1-OPRD1 inv: mu-delta opioid heterodimer inverse agonism; P35372+P41143; cell-based MOR-DOR heterodimer luminescence; inhibition, % at 9.3 µM; 0.21% of 340,000 active; AID 504357; in the data active means inhibition above about 22%, passing the limit was not always enough;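 further: 0% = cells with DMSO and 100% = wells without cells with DMSO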
HTR5A inv ag: HTR5A inverse agonism, opioid heterodimer counter-screen. HTR5A cell line, luminescence. inhibition, % at 9.3 µM. 0.083% of 340,000 active. AID 504634; in the data active means inhibition mostly above about 23%, no sharp cut-off; inactive means mostly below about 18%;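 further: 0% = cells with DMSO and 100% = no-cell wells with DMSO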
MOR-DOR ag: agonists of human mu-delta opioid receptor heterodimerization; P35372+P41143; activation, % at 9.3 µM; 0.3% of 340,000 active; cells, OPRM1-OPRD1 heterodimerization, luminescence; in the data active means activation above about 18%;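 further: 0% = vehicle-treated cells and 100% = reference agonist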
HTR5A ag: HTR5A agonism, opioid heterodimer counter-screen | HTR5A agonist assay, luminescence, cell-based | P47898 | activation, % at 9.3 µM | 0.61% of 340,000 active; in the data active means activation mostly above about 9.5%, no sharp cut-off; inactive means mostly below about 7.6%;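 further: 0% = cells with vehicle only and 100% = reference agonist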
An asterisk follows results filed as active. The list is not random: actives were taken first. Their share in the collection is about 1.6%.

`O=C(CN(C1CCCCC1)S(=O)(=O)c1ccc(F)cc1)NCC1CCCO1` (stereo unspecified) gave OPRM1-OPRD1 inv -84.8, HTR5A inv ag -61.1, MOR-DOR ag 16.2 and HTR5A ag 16.8*.
Cc1ccc(Cl)cc1NC(=S)NCCCSC1CCCCC1 was read as PolyA inhibitor 8.0, NALP1 inh 6.3, OPRM1-OPRD1 inv -6.0, HTR5A inv ag -15.8, MOR-DOR ag 1.3 and HTR5A ag 6.2.
Screening Cc1cc(OC(C)C(=O)NCC2CCCO2)cc(C)c1Cl (stereo unspecified) returned PolyA inhibitor 0.0, NALP1 inh 4.9, OPRM1-OPRD1 inv 17.0, HTR5A inv ag -11.3, MOR-DOR ag -3.3 and HTR5A ag 10.7*.
Screening CC12CCC(C(=O)N(CSC(=S)N/N=C\c3ccccc3Cl)C1=O)C2(C)C (stereo unspecified) returned PolyA inhibitor -12.0, NALP1 inh 7.3, OPRM1-OPRD1 inv -7.5, HTR5A inv ag -18.1, MOR-DOR ag 1.5 and HTR5A ag 1.6.
For COC(=O)C1=C(C)N(CCCC(=O)O)C(=O)NC1c1ccc(C#N)cc1 (stereo unspecified) the results were PolyA inhibitor 6.6, OPRM1-OPRD1 inv 6.3, HTR5A inv ag 6.3, MOR-DOR ag -1.1 and HTR5A ag -1.0.
`COc1ccc(S(=O)(=O)N(C)c2ccc(C(=O)NCc3ccccn3)cc2)cc1OC` gave PolyA inhibitor -0.1, NALP1 inh 10.9, OPRM1-OPRD1 inv 10.2, HTR5A inv ag -0.6, MOR-DOR ag -1.5 and HTR5A ag 1.7.
For CCOc1ccc(N2CC(C(=O)N3CCN(c4ccccn4)CC3)CC2=O)cc1 (stereo unspecified) the results were PolyA inhibitor 8.9, OPRM1-OPRD1 inv 4.9, HTR5A inv ag 1.5, MOR-DOR ag -0.9 and HTR5A ag -0.5.
`Cc1[nH]n2c(=O)c3c(nc2c1-c1ccc(Cl)cc1)CCC3` gave PolyA inhibitor -1.2, NALP1 inh 0.9, OPRM1-OPRD1 inv 7.1, HTR5A inv ag -55.7, MOR-DOR ag -1.3 and HTR5A ag 19.8*.
`O=C(Cc1ccccc1)NCc1ccc2c(c1)OCO2` gave PolyA inhibitor 23.3, NALP1 inh -4.6, OPRM1-OPRD1 inv 6.9, HTR5A inv ag 13.1, MOR-DOR ag -1.2 and HTR5A ag -1.6.
Screening O=C(NC1CCCCC1)C(c1cccnc1)N(C(=O)CCl)c1cccc(Cl)c1 (stereo unspecified) returned PolyA inhibitor 3.5, NALP1 inh 39.1, OPRM1-OPRD1 inv -183.2, HTR5A inv ag -76.3, MOR-DOR ag 34.6* and HTR5A ag 36.3*.
`CNC(=O)Cn1nc(C)c(S(=O)(=O)N2CCOCC2)c1C` gave OPRM1-OPRD1 inv 17.4, HTR5A inv ag 8.7, MOR-DOR ag -4.6 and HTR5A ag -0.8.
`COc1cc(CNCCCN2CCOCC2)cc(Br)c1OCc1ccc(Cl)cc1` gave PolyA inhibitor -5.9, NALP1 inh 10.5, OPRM1-OPRD1 inv -24.3, HTR5A inv ag -6.1, MOR-DOR ag 4.7 and HTR5A ag 2.1.
For C#CC(=O)N(c1cccc(OC)c1)C(C(=O)NC1CCCC1)c1cccs1 (stereo unspecified) the results were PolyA inhibitor -12.1, NALP1 inh -0.9, OPRM1-OPRD1 inv -159.5, HTR5A inv ag -34.8, MOR-DOR ag 28.1* and HTR5A ag 28.1*.
CC(C)(C)OC(=O)CNC(=O)c1[nH]cnc1C(=O)NCCCCCNC(=O)OC(C)(C)C was read as PolyA inhibitor -8.2, NALP1 inh 6.7, OPRM1-OPRD1 inv -5.9, HTR5A inv ag -1.2, MOR-DOR ag 1.0 and HTR5A ag 0.5.
Cc1cc(NC(=O)COc2ccc3ccccc3c2Br)no1 was read as OPRM1-OPRD1 inv -12.9, HTR5A inv ag -43.1, MOR-DOR ag 2.5 and HTR5A ag 11.9*.
For Cc1ccc2oc(C(=O)Nc3nonc3C)c(C)c2c1 the results were PolyA inhibitor 7.2, NALP1 inh 10.1, OPRM1-OPRD1 inv -21.2, HTR5A inv ag -0.8, MOR-DOR ag 4.1 and HTR5A ag 10.7*.
`O=C1c2ccccc2N(Cc2ccc(Cl)cc2)C2=NCCN12` gave PolyA inhibitor 7.3, NALP1 inh 26.7, OPRM1-OPRD1 inv 3.7, HTR5A inv ag -28.5, MOR-DOR ag -0.5 and HTR5A ag 10.7*.

From PubChem
